# Results reported in PubChem BioAssay.
# For part of these data: Results with a measured potency or affinity are listed apart. Calls of active or inactive are those of the source.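 The calls were made as follows, unless noted: active = fluorescence ratio normalized to control raised more than 50% in primary screen plus both repeat runs; inactive = the rest.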
# How the values were obtained:
# [1] = system: TRPC4 beta (transient receptor potential cation channel C4), mouse; assay: activators of mouse TRPC4 channel, confirmation, cell-based, Fluo4 calcium, HEK293 TRPC4beta/mu-opioid, duplicates, 10 µM (AID 2426); conditions: Fluo4 calcium fluorescence, at 10 µM; active compounds read high;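 as to activation: percent rise of integrated ratio over buffer wells lacking compound which define 0%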
# [2] = system: transient receptor potential cation channel C4 beta (TRPC4), mouse; assay: activators of mouse TRPC4 channel, confirmation, cell-based, second round, Fluo4, HEK293 TRPC4beta/mu-opioid, 1 µM (AID 2461;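 active = primary screen active and over 50% activation in each of two duplicate runs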;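 as to activation: 0% = wells without test compound as baseline of integrated fluorescence ratio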); conditions: Fluo4 calcium fluorescence, at 1 µM; active compounds read high
# [3] = system: TRPC4 (transient receptor potential cation channel C4 beta), mouse; assay: positive allosteric modulators of mouse TRPC4, confirmation, cell-based, second round, Fluo-4, HEK293 TRPC4beta/mu-opioid, 1 µM (AID 2554;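 active = primary screen hit whose fluorescence ratio, in both repeats, exceeds the weak agonist control mean by 3 SD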); conditions: DAMGO EC20, Fluo-4 calcium flux, at 1 µM; active compounds read high
# [4] = system: TRPC4 beta (transient receptor potential cation channel C4), mouse; assay: positive allosteric modulators of mouse TRPC4, confirmation, cell-based, Fluo-4, HEK293 TRPC4beta/mu-opioid (AID 2555;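 active = primary screen hit whose calcium fluorescence ratio, in both repeats, exceeds the weak agonist control mean by 3 SD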); conditions: DAMGO EC20, Fluo-4 calcium flux, at 10 µM; active compounds read high
# [5] = biological target: Short transient receptor potential channel 4 (Mus musculus) (UniProt Q9QUQ5); assay: inhibitors of mouse TRPC4 channel, confirmation, cell-based, Fluo4, HEK293 TRPC4beta/mu-opioid (AID 2636;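 active = calcium signal cut by more than 3 SD below the full-agonist control yet still positive, in both repeats and the earlier primary screen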); conditions: DAMGO, Fluo4 calcium flux, at 10 µM; active compounds read high
# [6] = biological target: Short transient receptor potential channel 4 (Mus musculus) (UniProt Q9QUQ5); assay: inhibitors of mouse TRPC4 channel, confirmation, cell-based, second round, Fluo4, HEK293 TRPC4beta/mu-opioid, 1 µM (AID 2637;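 active = calcium signal ratio cut to more than 3 SD under the fully stimulated control mean yet still positive, in both repeats and the primary screen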); conditions: Fluo4 calcium flux, DAMGO, at 1 µM; active compounds read high
# [7] = biological target: Short transient receptor potential channel 4 (Mus musculus) (UniProt Q9QUQ5); assay: TRPC4 positive allosteric modulators, dose response, cell-based, HEK293 TRPC4/mu-opioid, Fluo-4 calcium, EC20 DAMGO (AID 434941;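 active = earlier screen potentiator hit that boosts the TRPC4 ion channel at some dose, with a dose response; inactive = no potentiation, no dose response, or not a prior hit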;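 also: calcium entry triggered by an EC20 dose of DAMGO at the co-expressed mu-opioid receptor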)
# [8] = biological target: Short transient receptor potential channel 4 (Mus musculus) (UniProt Q9QUQ5); assay: mouse TRPC4 channel inhibitors, dose response, cell-based, HEK293 TRPC4/mu-opioid, Fluo-4 calcium (AID 434942;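 active = primary screen inhibitor hit that blocks the TRPC4 channel at some tested dose, yielding a dose curve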)
# [9] = biological target: Short transient receptor potential channel 6 (Mus musculus) (UniProt Q61143); assay: inhibition of mouse TRPC6 channel, confirmation, selectivity assay for TRPC4 inhibitor project, cell-based, HEK293, membrane potential dye, duplicate (AID 434948;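 active = active in primary screen and both duplicates, each dropping signal beyond three positive-control SD with fluorescence still positive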); conditions: HEK293 TRPC6, membrane potential dye fluorescence, at 10 µM, stimulated with maximal-effect acetylcholine; active compounds read high
# [10] = biological target: Short transient receptor potential channel 6 (Mus musculus) (UniProt Q61143); assay: activation of mouse TRPC6 channel, confirmation, selectivity assay for TRPC4 activator project, cell-based, HEK293, membrane potential dye, duplicate (AID 434950;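 active = membrane potential signal rise above negative control mean plus 3 SD in both duplicates, also active in the earlier TRPC4 screen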;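 as to activation: 0% = buffer only wells and 100% = acetylcholine maximal-effect wells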); conditions: HEK293 TRPC6, membrane potential fluorescence, at 10 µM; active compounds read high
# [11] = biological target: Short transient receptor potential channel 6 (Mus musculus) (UniProt Q61143); assay: TRPC6 potentiation by TRPC4 potentiator hits, confirmation, selectivity assay for TRPC4 potentiator project, HEK293 cells, membrane potential dye, duplicate (AID 434952;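 active = compound raising the membrane signal above positive-control mean plus 3 SD in both repeats, and a primary screen hit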); conditions: HEK293 TRPC6, membrane potential dye fluorescence, at 10 µM, maximal acetylcholine added after compound; active compounds read high
# [12] = biological target: Short transient receptor potential channel 4 (Mus musculus) (UniProt Q9QUQ5); assay: calcium flux activators in TRPC4/5HT1a cells, counter-screen for TRPC4 activator project, cell-based, second counter screen, HEK293 TRPC4/5HT1a, Fluo-4 (AID 434977;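 active = calcium signal rise above buffer-control mean plus 5 SD in both duplicates, and also a hit in the primary screen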;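 as to activation: plate controls were assay buffer for no effect and maximal serotonin response for full effect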); conditions: Fluo-4 calcium flux, at 10 µM; active compounds read high
# [13] = calcium flux inhibitors in TRPC4/5HT1a cells, confirmation, counter-screen for TRPC4 inhibitor project, cell-based, second counter screen, HEK293 TRPC4/5HT1a, Fluo-4 (AID 434978;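 active = primary screen active whose calcium signal fell more than 3 SD beyond the full-serotonin control mean in both duplicate plates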;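 also: serotonin given first at submaximal then at maximal dose after compound preincubation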); conditions: Fluo-4 calcium flux, at 10 µM, serotonin added to trigger calcium flux; active compounds read high
# [14] = system: TRPC4 (mouse), co-expressed with 5HT1a in HEK293; assay: calcium flux potentiators in TRPC4/5HT1a cells, confirmation, counter-screen for TRPC4 potentiator project, cell-based, second counter screen, HEK293 TRPC4/5HT1a, Fluo-4 (AID 434979;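 active = signal rise over 3 SD above mean of control wells given weak agonist, in both repeats and first screen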); conditions: Fluo-4 calcium flux, at 10 µM, serotonin added at its EC20 dose; active compounds read high
# [15] = calcium flux activation in mu-opioid HEK293 cells, confirmation, counter-screen for TRPC4 activator project, cell-based, HEK293 mu-opioid receptor line (AID 449723;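 active = hit in primary screen, with calcium signal over 5 SD above buffer well mean in both duplicates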;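 also: counter screen cells carry the mu-opioid receptor alone and lack TRPC4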); conditions: Fluo-4 calcium fluorescence, at 10 µM; active compounds read high
# [16] = calcium flux enhancement in mu-opioid HEK293 cells, confirmation, counter-screen for TRPC4 allosteric potentiator project, cell-based, HEK293 mu-opioid receptor line (AID 449724;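 active = calcium signal rise more than 3 SD above the low-dose agonist control mean, in both duplicate plates and the primary screen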); conditions: Fluo-4 calcium flux, at 10 µM, compound added before EC20 DAMGO stimulus; active compounds read high
# Sequence of Short transient receptor potential channel 4 (Mus musculus) (Q9QUQ5 whole entry, looked up): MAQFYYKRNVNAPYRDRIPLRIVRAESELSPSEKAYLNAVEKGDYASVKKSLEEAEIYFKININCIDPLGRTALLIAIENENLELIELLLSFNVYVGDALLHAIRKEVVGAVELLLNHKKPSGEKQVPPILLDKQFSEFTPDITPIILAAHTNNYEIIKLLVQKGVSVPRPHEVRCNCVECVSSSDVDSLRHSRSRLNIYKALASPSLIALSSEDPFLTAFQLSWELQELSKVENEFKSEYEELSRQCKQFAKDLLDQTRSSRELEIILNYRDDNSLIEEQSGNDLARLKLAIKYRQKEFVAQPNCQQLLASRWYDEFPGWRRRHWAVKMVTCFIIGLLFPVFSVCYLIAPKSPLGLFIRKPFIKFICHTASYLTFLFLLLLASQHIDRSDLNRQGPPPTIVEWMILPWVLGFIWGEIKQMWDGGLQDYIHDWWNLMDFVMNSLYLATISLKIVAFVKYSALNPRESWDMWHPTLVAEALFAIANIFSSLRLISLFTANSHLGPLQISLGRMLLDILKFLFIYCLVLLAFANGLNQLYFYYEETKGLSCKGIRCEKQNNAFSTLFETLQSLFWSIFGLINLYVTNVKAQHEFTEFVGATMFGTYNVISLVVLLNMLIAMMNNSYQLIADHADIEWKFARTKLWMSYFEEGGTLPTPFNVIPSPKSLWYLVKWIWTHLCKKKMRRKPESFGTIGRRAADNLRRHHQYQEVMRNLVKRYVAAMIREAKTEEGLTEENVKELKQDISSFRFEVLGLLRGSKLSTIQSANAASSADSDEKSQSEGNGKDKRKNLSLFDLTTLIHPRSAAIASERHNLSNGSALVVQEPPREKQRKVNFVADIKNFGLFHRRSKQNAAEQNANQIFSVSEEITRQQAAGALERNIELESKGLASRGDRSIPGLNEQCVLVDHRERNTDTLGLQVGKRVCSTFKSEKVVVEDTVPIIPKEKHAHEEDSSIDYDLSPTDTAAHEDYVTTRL
# Sequence of Short transient receptor potential channel 6 (Mus musculus) (Q61143 whole entry, looked up): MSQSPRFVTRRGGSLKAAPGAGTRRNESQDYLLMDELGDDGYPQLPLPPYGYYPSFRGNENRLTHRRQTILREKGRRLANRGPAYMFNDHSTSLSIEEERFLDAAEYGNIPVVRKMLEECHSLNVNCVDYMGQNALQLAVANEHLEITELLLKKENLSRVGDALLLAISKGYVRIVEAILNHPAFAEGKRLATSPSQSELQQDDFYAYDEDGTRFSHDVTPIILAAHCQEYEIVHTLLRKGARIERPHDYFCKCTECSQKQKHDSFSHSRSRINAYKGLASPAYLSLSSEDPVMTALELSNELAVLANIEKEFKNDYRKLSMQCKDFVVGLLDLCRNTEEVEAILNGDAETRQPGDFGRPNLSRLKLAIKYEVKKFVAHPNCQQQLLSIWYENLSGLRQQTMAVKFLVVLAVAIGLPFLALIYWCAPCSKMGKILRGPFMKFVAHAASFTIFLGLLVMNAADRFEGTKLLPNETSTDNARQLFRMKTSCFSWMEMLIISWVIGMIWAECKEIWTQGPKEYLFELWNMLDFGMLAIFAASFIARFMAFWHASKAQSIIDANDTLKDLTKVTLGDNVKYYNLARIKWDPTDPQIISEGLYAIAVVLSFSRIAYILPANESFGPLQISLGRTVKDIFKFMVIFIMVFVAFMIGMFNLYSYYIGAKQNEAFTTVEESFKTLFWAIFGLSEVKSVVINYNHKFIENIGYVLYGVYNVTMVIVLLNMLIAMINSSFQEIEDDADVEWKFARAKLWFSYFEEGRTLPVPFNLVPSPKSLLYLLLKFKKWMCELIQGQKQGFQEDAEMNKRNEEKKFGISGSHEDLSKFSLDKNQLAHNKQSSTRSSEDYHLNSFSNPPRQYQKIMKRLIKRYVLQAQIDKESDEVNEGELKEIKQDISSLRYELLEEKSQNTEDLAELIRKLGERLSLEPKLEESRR
smiles,measurement,setting,value
CCOC(=O)C1(CCc2ccccc2)CCN(Cc2ccc(OC)cc2)CC1,activation,[1],101% (active)
same,outcome,[2],inactive
same,outcome,[3],inactive
same,outcome,[4],inactive
same,outcome,[5],inactive
same,outcome,[6],inactive
same,outcome,[7],inactive
same,outcome,[8],inactive
same,outcome,[9],inactive
same,activation,[10],77.5% (active)
same,outcome,[11],inactive
same,outcome,[12],inactive
same,outcome,[13],inactive
same,outcome,[14],inactive
same,outcome,[15],inactive
same,outcome,[16],inactive
Cc1csc2c(N3CCN(C(=O)NC(C)(C)C)CC3)ncnc12,activation,[1],92% (active)
same,outcome,[2],inactive
same,outcome,[3],inactive
same,outcome,[4],inactive
same,outcome,[5],inactive
same,outcome,[6],inactive
same,outcome,[7],inactive
same,outcome,[8],inactive
same,outcome,[9],inactive
same,outcome,[10],inactive
same,outcome,[11],inactive
same,activation,[12],36.7% (active)
same,outcome,[13],inactive
same,outcome,[14],inactive
same,outcome,[15],inactive
same,outcome,[16],inactive
Cc1c(CN2CCC(n3nccc3NC(=O)C3CC3)CC2)[nH]c2ccccc12,activation,[1],138% (active)
same,outcome,[2],inactive
same,outcome,[3],inactive
same,outcome,[4],inactive
same,outcome,[5],inactive
same,outcome,[6],inactive
same,outcome,[7],inactive
same,outcome,[8],inactive
same,outcome,[9],inactive
same,activation,[10],26% (active)
same,outcome,[11],inactive
same,outcome,[12],inactive
same,outcome,[13],inactive
same,outcome,[14],inactive
same,outcome,[15],inactive
same,outcome,[16],inactive
O=C(c1sc2ccccc2c1Cl)N(Cc1cccs1)C1CCS(=O)(=O)C1 (stereo not given),activation,[1],265% (active)
same,activation,[2],79% (active)
same,outcome,[3],inactive
same,outcome,[4],inactive
same,outcome,[5],inactive
same,outcome,[6],inactive
same,outcome,[7],inactive
same,outcome,[8],inactive
same,outcome,[9],inactive
same,activation,[10],35% (active)
same,outcome,[11],inactive
same,activation,[12],12% (active)
same,outcome,[13],inactive
same,outcome,[14],inactive
same,outcome,[15],inactive
same,outcome,[16],inactive
Cc1cccc2cc(C(c3nnnn3Cc3ccccc3)N3CCN(C)CC3)c(=O)[nH]c12 (stereo not given),activation,[1],118% (active)
same,outcome,[2],inactive
same,outcome,[3],inactive
same,outcome,[4],inactive
same,outcome,[5],inactive
same,outcome,[6],inactive
same,outcome,[7],inactive
same,outcome,[8],inactive
same,outcome,[9],inactive
same,activation,[10],29% (active)
same,outcome,[11],inactive
same,outcome,[12],inactive
same,outcome,[13],inactive
same,outcome,[14],inactive
same,outcome,[15],inactive
same,outcome,[16],inactive
CN(C)C(CNC(=O)c1cnc(Cl)c(Cl)c1)c1ccccc1 (stereo not given),activation,[1],169% (active)
same,activation,[2],151% (active)
same,outcome,[3],inactive
same,outcome,[4],inactive
same,outcome,[5],inactive
same,outcome,[6],inactive
same,outcome,[7],inactive
same,outcome,[8],inactive
same,outcome,[9],inactive
same,activation,[10],30.5% (active)
same,outcome,[11],inactive
same,outcome,[12],inactive
same,outcome,[13],inactive
same,outcome,[14],inactive
same,outcome,[15],inactive
same,outcome,[16],inactive
CN(CCc1ccccn1)C(=O)CC1C(=O)NCCN1Cc1ccccc1C(F)(F)F (stereo not given),activation,[1],178% (active)
same,outcome,[2],inactive
same,outcome,[3],inactive
same,outcome,[4],inactive
same,outcome,[5],inactive
same,outcome,[6],inactive
same,outcome,[7],inactive
same,outcome,[8],inactive
same,outcome,[9],inactive
same,outcome,[10],inactive
same,outcome,[11],inactive
same,activation,[12],50.4% (active)
same,outcome,[13],inactive
same,outcome,[14],inactive
same,outcome,[15],inactive
same,outcome,[16],inactive
COC(=O)[C@@]1(Cc2ccc(F)cc2)[C@H]2c3cc(C(=O)N(C)C)n(CCc4ccccn4)c3C[C@H]2CN1C(=O)c1ccccc1,activation,[1],136% (active)
same,outcome,[2],inactive
same,outcome,[3],inactive
same,outcome,[4],inactive
same,outcome,[5],inactive
same,outcome,[6],inactive
same,outcome,[7],inactive
same,outcome,[8],inactive
same,outcome,[9],inactive
same,activation,[10],54% (active)
same,outcome,[11],inactive
same,outcome,[12],inactive
same,outcome,[13],inactive
same,outcome,[14],inactive
same,outcome,[15],inactive
same,outcome,[16],inactive
CC1(c2ccc(Cl)cc2Cl)OCC(Cn2ccnc2)O1 (stereo not given),activation,[1],89% (active)
same,outcome,[2],inactive
same,outcome,[3],inactive
same,outcome,[4],inactive
same,outcome,[5],inactive
same,outcome,[6],inactive
same,outcome,[7],inactive
same,outcome,[8],inactive
same,outcome,[9],inactive
same,activation,[10],48.5% (active)
same,outcome,[11],inactive
same,activation,[12],19.9% (active)
same,outcome,[13],inactive
same,outcome,[14],inactive
same,outcome,[15],inactive
same,outcome,[16],inactive
CCN(CC)CCCOc1ccc(Cl)c(Cl)c1,outcome,[1],inactive
same,outcome,[2],inactive
same,potentiation,[3],31% (active)
same,potentiation,[4],33% (active)
same,outcome,[5],inactive
same,outcome,[6],inactive
same,outcome,[7],inactive
same,outcome,[8],inactive
same,outcome,[9],inactive
same,activation,[10],48% (active)
same,outcome,[11],inactive
same,activation,[12],17.9% (active)
same,outcome,[13],inactive
same,potentiation,[14],21.3% (active)
same,outcome,[15],inactive
same,outcome,[16],inactive
CC(C)(C)c1ccccc1NC(=O)NC1CCN(Cc2c(F)cccc2Cl)CC1,activation,[1],121% (active)
same,outcome,[2],inactive
same,outcome,[3],inactive
same,outcome,[4],inactive
same,outcome,[5],inactive
same,outcome,[6],inactive
same,outcome,[7],inactive
same,outcome,[8],inactive
same,outcome,[9],inactive
same,activation,[10],36% (active)
same,outcome,[11],inactive
same,activation,[12],71.5% (active)
same,outcome,[13],inactive
same,outcome,[14],inactive
same,outcome,[15],inactive
same,outcome,[16],inactive
CCOC(=O)C1(CCOc2ccccc2)CCN(Cc2ccc(NC(C)=O)cc2)CC1,activation,[1],146% (active)
same,activation,[2],68% (active)
same,outcome,[3],inactive
same,outcome,[4],inactive
same,outcome,[5],inactive
same,outcome,[6],inactive
same,outcome,[7],inactive
same,outcome,[8],inactive
same,outcome,[9],inactive
same,activation,[10],51% (active)
same,outcome,[11],inactive
same,outcome,[12],inactive
same,outcome,[13],inactive
same,outcome,[14],inactive
same,outcome,[15],inactive
same,outcome,[16],inactive
COc1ccc(CCN(C)CCC(=O)Nc2c(C)cc(C)cc2C)cc1OC,outcome,[1],inactive
same,outcome,[2],inactive
same,outcome,[3],inactive
same,outcome,[4],inactive
same,outcome,[5],inactive
same,outcome,[6],inactive
same,outcome,[7],inactive
same,outcome,[8],inactive
same,outcome,[9],inactive
same,activation,[10],48.5% (active)
same,outcome,[11],inactive
same,activation,[12],58.1% (active)
same,outcome,[13],inactive
same,outcome,[14],inactive
same,outcome,[15],inactive
same,outcome,[16],inactive
NC(=O)C1CCCN(CC(O)COCc2ccc(Cl)cc2)C1 (stereo not given),activation,[1],140% (active)
same,activation,[2],133% (active)
same,outcome,[3],inactive
same,outcome,[4],inactive
same,outcome,[5],inactive
same,outcome,[6],inactive
same,outcome,[7],inactive
same,outcome,[8],inactive
same,outcome,[9],inactive
same,activation,[10],31.5% (active)
same,outcome,[11],inactive
same,activation,[12],69.7% (active)
same,outcome,[13],inactive
same,outcome,[14],inactive
same,outcome,[15],inactive
same,outcome,[16],inactive
Cc1cc(NC(=O)c2cnn3cccnc23)nn1CC(=O)Nc1cccnc1,outcome,[1],inactive
same,outcome,[2],inactive
same,potentiation,[3],22% (active)
same,potentiation,[4],109% (active)
same,outcome,[5],inactive
same,outcome,[6],inactive
same,outcome,[7],inactive
same,outcome,[8],inactive
same,outcome,[9],inactive
same,outcome,[10],inactive
same,outcome,[11],inactive
same,outcome,[12],inactive
same,outcome,[13],inactive
same,potentiation,[14],72.1% (active)
same,outcome,[15],inactive
same,outcome,[16],inactive
